The values below come from ChEMBL document CHEMBL3988442, “University of Dundee, Small-Polar-MMV Screening Library” (2021).

Holding throughout (design): scale not given: direction of the effect not stated beside the values
In experiment [1] the target is Protein translocase subunit SecA (Escherichia coli (strain K12)) (UniProt P10408). The experiment can be described thus: Assay to Identify E. coli SecA ATPase Inhibitors. To be noted: 30 µM. It counts as functional.
Experiment [2] has as its target T1, Ubiquitin-activating enzyme e1, putative (Leishmania donovani (strain BPK282A1)) (UniProt E9BSI1).
T1 sequence (whole entry): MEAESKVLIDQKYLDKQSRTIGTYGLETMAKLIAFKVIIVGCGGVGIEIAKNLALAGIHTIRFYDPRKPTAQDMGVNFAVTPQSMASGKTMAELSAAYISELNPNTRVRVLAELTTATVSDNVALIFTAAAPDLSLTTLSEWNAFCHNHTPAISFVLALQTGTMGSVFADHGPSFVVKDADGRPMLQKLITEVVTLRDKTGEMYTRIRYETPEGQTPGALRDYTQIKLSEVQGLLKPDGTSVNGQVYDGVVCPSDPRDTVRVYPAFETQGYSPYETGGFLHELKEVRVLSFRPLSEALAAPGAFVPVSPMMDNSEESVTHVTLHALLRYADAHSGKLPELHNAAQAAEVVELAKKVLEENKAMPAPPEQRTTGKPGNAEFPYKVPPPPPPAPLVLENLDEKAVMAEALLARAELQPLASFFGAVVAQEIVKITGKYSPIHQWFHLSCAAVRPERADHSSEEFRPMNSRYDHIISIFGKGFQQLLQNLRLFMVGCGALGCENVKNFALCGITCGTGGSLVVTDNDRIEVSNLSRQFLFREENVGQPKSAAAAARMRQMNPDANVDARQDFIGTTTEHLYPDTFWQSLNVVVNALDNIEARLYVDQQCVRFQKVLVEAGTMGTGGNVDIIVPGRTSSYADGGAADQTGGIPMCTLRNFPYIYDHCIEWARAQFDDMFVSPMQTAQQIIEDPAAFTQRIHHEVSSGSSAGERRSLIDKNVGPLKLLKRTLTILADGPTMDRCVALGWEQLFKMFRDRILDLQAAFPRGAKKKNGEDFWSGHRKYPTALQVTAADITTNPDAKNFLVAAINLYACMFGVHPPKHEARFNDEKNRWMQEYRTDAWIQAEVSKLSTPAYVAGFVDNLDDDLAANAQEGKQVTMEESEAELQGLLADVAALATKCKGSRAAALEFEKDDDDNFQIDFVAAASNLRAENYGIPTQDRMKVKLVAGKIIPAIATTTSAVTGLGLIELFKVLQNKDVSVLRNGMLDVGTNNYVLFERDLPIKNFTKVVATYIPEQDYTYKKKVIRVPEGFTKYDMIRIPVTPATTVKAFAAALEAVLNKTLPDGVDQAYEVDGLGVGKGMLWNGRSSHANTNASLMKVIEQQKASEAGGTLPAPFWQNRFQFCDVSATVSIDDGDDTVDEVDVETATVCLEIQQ
Description: Leishmania donovani Ubiquitin Activating Enzyme (LdE1). The class given is functional. To be noted: 30 µM.

In experiment [3] the target is AMP-activated protein kinase, AMPK (Homo sapiens) (UniProt P54646+O43741+P54619+Q9UGJ0+Q9Y478+Q13131+Q9UGI9). The experiment can be described thus: AMP-dependent Kinase enzyme assay. An in vitro enzyme assay that detects ADP turnover that is directly proportional to AMPK activity. This uses naive AMPK that is activated during the assay with MK-8722. To be noted: 30 µM. It counts as functional.

Experiment [4] concerns the target Sialic acid-binding Ig-like lectin 9 (Homo sapiens) (UniProt Q9Y336). Description: Hs-Siglec9 ALPHAscreen SOP 20170721. The settings on record: 10 µM.
Another experiment has as its system Trypanosoma cruzi. Description: Trypanosoma cruzi phosphomannomutase and mannose-1-phosphate guanylyltransferase assay. The class given is functional. The settings on record: 10 µM.
Experiment [5] deals with T2, Arginase-2, mitochondrial (Homo sapiens) (UniProt P78540).
T2 sequence (whole entry): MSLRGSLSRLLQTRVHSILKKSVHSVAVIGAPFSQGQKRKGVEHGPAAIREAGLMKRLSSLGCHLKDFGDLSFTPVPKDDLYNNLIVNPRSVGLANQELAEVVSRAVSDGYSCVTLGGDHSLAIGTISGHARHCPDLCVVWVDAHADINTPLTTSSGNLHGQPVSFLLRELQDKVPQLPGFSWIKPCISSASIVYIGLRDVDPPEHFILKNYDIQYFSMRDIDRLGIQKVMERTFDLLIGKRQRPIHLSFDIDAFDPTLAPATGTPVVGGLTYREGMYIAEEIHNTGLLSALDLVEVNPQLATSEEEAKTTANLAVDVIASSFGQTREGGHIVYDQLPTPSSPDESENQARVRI
The experiment can be described thus: in vitro enzyme assay to detect the production of urea directly proportional to the activity of Arginase II. Note: in the data most compounds retested in dose-response had high values. The class given is functional. To be noted: 33.3 µM.

Experiment [6] has as its target T3, Proteasome subunit beta (Trypanosoma cruzi) (UniProt O96673).
T3 sequence (whole entry): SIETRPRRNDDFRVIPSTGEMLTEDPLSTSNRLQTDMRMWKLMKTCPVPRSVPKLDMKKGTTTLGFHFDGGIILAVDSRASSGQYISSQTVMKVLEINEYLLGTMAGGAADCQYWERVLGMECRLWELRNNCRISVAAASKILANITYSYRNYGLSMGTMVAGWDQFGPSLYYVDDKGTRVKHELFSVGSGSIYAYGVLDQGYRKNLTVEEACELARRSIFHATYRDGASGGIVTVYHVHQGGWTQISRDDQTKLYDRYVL
The experiment can be described thus: Trypanosoma cruzi proteasome chymotrypsin-like activity (TcProtChymo) assay. Note: in the data most compounds retested in dose-response had high values. The class given is functional. The settings on record: 9.37 µM.

The species named for a further experiment is Homo sapiens. Description: To identify inhibition of the IFN signalling (Jak-Stat) pathway via expression of an eGFP reporter gene under the control of an IFN-stimulated response element (ISRE) containing MxA promoter. The class given is functional. The settings on record: 30 µM. On the technique in general: Reporter assays use an easily measured gene product as a stand-in for the process of interest.

The target of experiment [7] is T4, Tyrosyl-tRNA synthetase, putative (Trypanosoma cruzi (strain CL Brener)) (UniProt Q4DSP6).
T4 sequence (whole entry): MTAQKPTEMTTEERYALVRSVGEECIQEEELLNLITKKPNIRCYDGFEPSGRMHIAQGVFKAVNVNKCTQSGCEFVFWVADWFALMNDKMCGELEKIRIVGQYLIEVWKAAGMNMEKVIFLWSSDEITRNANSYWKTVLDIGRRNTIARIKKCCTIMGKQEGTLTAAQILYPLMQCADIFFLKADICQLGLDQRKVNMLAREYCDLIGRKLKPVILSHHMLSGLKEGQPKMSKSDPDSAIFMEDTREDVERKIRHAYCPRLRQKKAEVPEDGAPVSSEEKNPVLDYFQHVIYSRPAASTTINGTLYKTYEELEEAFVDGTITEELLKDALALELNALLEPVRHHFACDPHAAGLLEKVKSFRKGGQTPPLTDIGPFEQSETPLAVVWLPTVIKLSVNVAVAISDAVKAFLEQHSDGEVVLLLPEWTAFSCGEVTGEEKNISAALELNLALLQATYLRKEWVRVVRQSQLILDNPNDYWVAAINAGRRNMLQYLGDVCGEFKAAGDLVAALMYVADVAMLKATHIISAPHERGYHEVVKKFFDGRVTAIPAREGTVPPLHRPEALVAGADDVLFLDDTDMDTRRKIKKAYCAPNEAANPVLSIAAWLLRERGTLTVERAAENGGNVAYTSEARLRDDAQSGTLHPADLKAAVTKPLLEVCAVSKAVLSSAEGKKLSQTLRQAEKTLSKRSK
Description: Trypanosoma cruzi tyrosyl tRNA synthetase (TcYRS) _High Tyrosine SOP. Note: in the data most compounds retested in dose-response had high values. It counts as functional. To be noted: 30 µM.

The target of experiment [8] is T4, Tyrosyl-tRNA synthetase, putative (Trypanosoma cruzi (strain CL Brener)). The experiment can be described thus: Trypanosoma cruzi tyrosyl tRNA synthetase (TcYRS) SOP. The settings on record: 30 µM. The class given is functional.
Experiment [9] addresses Chromo domain-containing protein 1 (Saccharomyces cerevisiae (strain ATCC 204508 / S288c) (Baker's yeast)) (UniProt P32657). Description: ScCHD-1 Enzyme Inhibition Assay. Note: in the data most compounds retested in dose-response had high values. The settings on record: 30 µM. It counts as functional.

Each structure is given as a SMILES string. For some of these results: Potency and affinity values are given separately.

Chain of Protein translocase subunit SecA (Escherichia coli (strain K12)) (P10408 whole entry): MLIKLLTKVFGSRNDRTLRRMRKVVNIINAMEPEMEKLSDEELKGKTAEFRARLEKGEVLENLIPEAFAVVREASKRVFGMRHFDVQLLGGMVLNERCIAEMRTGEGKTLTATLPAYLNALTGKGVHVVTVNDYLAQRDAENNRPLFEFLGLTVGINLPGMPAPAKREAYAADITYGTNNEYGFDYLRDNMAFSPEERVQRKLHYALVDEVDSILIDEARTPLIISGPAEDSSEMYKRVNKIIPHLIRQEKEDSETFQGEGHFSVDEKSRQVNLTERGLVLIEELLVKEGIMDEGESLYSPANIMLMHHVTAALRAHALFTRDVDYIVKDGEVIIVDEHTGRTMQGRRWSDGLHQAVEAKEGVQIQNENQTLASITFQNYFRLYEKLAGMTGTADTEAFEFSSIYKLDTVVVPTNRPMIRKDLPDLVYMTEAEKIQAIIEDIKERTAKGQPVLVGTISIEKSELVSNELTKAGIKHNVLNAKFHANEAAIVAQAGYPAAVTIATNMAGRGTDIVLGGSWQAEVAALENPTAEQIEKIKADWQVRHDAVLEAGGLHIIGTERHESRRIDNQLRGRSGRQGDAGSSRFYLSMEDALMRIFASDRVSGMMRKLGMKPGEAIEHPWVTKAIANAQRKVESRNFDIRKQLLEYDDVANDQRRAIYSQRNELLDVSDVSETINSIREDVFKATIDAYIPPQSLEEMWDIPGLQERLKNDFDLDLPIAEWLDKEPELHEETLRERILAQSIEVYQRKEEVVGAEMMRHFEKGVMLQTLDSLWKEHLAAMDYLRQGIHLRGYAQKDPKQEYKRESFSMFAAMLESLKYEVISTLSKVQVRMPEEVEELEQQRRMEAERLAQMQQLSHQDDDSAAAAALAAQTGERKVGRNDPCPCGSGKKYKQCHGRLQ
Chain of Sialic acid-binding Ig-like lectin 9 (Homo sapiens) (Q9Y336 whole entry): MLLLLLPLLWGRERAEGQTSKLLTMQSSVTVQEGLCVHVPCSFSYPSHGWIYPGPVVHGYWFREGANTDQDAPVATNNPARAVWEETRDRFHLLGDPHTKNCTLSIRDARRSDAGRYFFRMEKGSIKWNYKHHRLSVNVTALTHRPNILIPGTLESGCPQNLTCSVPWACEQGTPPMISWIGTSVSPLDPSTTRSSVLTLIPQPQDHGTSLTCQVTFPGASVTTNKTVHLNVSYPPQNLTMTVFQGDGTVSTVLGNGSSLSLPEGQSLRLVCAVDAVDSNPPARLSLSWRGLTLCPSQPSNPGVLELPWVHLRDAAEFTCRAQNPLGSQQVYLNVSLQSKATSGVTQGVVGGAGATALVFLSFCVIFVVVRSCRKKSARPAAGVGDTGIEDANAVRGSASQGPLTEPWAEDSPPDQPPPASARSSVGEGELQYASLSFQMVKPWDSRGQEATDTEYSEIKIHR
Chain of Chromo domain-containing protein 1 (Saccharomyces cerevisiae (strain ATCC 204508 / S288c) (Baker's yeast)) (P32657 whole entry, the tested form may be a part): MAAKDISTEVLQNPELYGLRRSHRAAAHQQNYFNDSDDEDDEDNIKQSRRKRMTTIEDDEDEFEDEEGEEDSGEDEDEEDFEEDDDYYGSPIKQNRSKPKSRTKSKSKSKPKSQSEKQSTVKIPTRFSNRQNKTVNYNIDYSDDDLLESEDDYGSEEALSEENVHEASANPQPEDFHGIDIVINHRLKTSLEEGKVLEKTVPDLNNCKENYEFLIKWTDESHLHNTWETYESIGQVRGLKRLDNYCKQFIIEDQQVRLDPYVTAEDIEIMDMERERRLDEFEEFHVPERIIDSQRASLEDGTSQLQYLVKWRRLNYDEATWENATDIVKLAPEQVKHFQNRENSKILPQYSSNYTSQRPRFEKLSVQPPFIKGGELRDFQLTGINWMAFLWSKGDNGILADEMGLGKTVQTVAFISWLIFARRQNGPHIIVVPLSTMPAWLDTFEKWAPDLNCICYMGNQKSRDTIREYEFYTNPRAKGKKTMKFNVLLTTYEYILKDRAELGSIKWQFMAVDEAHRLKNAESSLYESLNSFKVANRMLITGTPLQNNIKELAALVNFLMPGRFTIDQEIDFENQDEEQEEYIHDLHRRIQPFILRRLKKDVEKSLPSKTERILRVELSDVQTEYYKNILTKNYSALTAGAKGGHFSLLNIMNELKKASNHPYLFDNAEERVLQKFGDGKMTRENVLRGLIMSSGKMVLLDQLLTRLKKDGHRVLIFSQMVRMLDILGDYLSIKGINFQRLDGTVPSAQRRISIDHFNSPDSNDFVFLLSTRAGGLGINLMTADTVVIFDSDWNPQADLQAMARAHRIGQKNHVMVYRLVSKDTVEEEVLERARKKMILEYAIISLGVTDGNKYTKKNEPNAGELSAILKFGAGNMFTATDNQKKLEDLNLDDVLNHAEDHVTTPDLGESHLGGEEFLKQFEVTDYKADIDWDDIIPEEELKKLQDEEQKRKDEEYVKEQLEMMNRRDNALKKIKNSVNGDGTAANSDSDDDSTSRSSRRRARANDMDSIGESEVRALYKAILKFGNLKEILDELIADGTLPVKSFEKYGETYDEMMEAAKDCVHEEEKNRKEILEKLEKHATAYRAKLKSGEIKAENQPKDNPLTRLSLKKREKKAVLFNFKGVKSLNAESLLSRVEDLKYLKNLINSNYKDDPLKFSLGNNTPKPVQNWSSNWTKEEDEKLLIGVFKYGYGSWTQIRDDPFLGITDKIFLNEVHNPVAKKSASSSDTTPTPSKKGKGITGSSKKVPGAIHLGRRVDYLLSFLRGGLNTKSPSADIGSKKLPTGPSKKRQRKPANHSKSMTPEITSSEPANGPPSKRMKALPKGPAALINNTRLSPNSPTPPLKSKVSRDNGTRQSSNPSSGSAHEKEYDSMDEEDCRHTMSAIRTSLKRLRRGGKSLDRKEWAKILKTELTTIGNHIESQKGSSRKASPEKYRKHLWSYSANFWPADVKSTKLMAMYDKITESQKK

Consider `CCCc1n[nH]c(C2CN(CCn3cccn3)CCO2)n1` (stereo not drawn), for which the Percent Effect in experiment [1] was -6.25%; in experiment [2], -4.17%; in [3], -1.07%; in experiment [4] it was -3.33%; in the experiment with Trypanosoma cruzi it was 2.04%; in [5] it was 2.21%. Also, the Percent Effect in [6] was 11.9%; in the experiment listed under Homo sapiens, -12.6%; in experiment [7], 2.1%; in [8] it was 0%; in experiment [9], -1.2%.
Consider `CCN1CCC(NC(=O)CN2CCc3c(nc(C4CC4)n3C)C2)CC1`, for which the Percent Effect in experiment [1] was -2.61%; in experiment [2], -5.2%; in experiment [3], -9.14%; in [4] it was 13.3%; with Trypanosoma cruzi it was 0.374%; in experiment [5], 6.76%. Moreover, the Percent Effect in experiment [6] is -2.37%; in the experiment filed under Homo sapiens it was -16.3%; in experiment [7] it was 1.94%; in experiment [8], 0%; in experiment [9] it was -7.12%.
For the compound `CS(=O)(=O)NCCNC(=O)C1(c2cccc(Cl)c2)CC1`, the Percent Effect was -0.857% in experiment [1]; 9.72% in experiment [2]; -4.76% in experiment [3]; 1.31% in experiment [4]; 1.07% in the experiment with Trypanosoma cruzi; 20.8% in [5]. For the same compound, the Percent Effect in experiment [6] was 10.9%; in the experiment listed under Homo sapiens it was -17.9%; in experiment [7], 3.16%; in experiment [8] it was 7.69%; in [9] it was -4.91%.
As to `O=S(=O)(NC1=NCN(CCc2cccs2)CN1)c1ccccc1`, the Percent Effect in experiment [1] was -3.47%; in experiment [2], 9.33%; in experiment [3] it was 1.7%; in experiment [4] it was 2.24%; with Trypanosoma cruzi, 6.29%; in experiment [5], -11.1%. Besides, the Percent Effect in experiment [6] was 18.3%; in the experiment filed under Homo sapiens, 19.6%; in [7], 5.29%; in [8], 12.8%; in experiment [9], -7.27%.
In the case of `Cc1cc(C)n(C2CCCN(C(=O)c3ccc(F)cc3F)C2)n1` (stereo not drawn), the Percent Effect in experiment [1] was -11.1%; in experiment [2] it was -5.41%; in experiment [3], -1.04%; in experiment [4], 0.0778%; in the experiment on Trypanosoma cruzi, -3.91%; in experiment [5], -3.75%. For the same compound, the Percent Effect in [6] is 7.02%; in the experiment filed under Homo sapiens it was -1.41%; in [7], 5.94%; in experiment [8], 6.1%; in experiment [9], 2.92%.
For the compound `c1ccc2c(N3CCCCC3Cn3cncn3)ncnc2c1` (stereo not drawn), the Percent Effect in experiment [1] is -4.99%; in experiment [2], 2.67%; in experiment [3], -0.541%; in experiment [4], 0.114%; with Trypanosoma cruzi, -0.876%; in [5], 3.12%. Besides, the Percent Effect was 8.54% in [6]; 16.2% in the experiment listed under Homo sapiens; 2.73% in [7]; 6.17% in experiment [8]; -6.35% in [9].
For `COCCO[C@H]1CCN(C(=O)c2ccno2)[C@H]1Cc1cnn(C)c1`, the Percent Effect in experiment [1] was -1.65%; in experiment [2] it was -2.7%; in [3], -2.17%; in experiment [4], -4.71%; in the experiment on Trypanosoma cruzi, -2.54%; in experiment [5], 1.67%. Moreover, the Percent Effect was 2.79% in experiment [6]; -28.8% in the experiment listed under Homo sapiens; 4.95% in experiment [7]; -3.66% in experiment [8]; 1.61% in experiment [9].
Consider `O=C(NCCNc1ncccn1)N(Cc1ccc(F)cc1F)C1CC1`, for which the Percent Effect is -3.52% in experiment [1]; 10.1% in [2]; -4.4% in experiment [3]; 16.9% in experiment [4]; -2.36% with Trypanosoma cruzi; 1.52% in experiment [5]. Moreover, the Percent Effect is -3.03% in experiment [6]; 8.99% in the experiment listed under Homo sapiens; 2.46% in experiment [7]; 8.86% in experiment [8]; -3.1% in experiment [9].
